From PubChem BioAssay (NCATS)
Unmarked numbers belong to inactive results. The call rests on the fitted dose curve; in most records, active means well fitted curve in the direction sought with a large enough effect; inconclusive means small, poorly fitted or top-dose-only effect, or another doubt; inactive means no such curve, though single readings can be large or run the other way.

biological target: Alpha-galactosidase (Coffea arabica) (UniProt Q42656); assay: Counterscreen for Glucocerebrosidase Inhibitors: qHTS Assay for Coffee Bean alpha-Galactosidase at pH 4.5 (AID 957); details: purified coffee bean alpha-galactosidase, fluorogenic substrate; series mostly up to 76.9 µM; activity change, negative = inhibition: at the top concentration;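 further: plate controls were enzyme alone for no effect and no enzyme for full effect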
Sequence (Q42656 whole entry, looked up): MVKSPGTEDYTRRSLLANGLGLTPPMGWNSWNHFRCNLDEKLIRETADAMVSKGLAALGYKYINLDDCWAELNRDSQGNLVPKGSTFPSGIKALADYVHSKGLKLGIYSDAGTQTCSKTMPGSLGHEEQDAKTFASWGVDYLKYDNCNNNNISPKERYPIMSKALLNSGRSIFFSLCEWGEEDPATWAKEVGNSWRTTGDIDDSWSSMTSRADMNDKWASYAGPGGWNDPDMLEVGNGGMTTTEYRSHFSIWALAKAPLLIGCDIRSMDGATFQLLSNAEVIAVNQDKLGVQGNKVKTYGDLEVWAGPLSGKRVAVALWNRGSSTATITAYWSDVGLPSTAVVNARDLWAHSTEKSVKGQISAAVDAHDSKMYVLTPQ
In short: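 Coffee bean enzyme (2 nM) with 80 uM 4-methylumbelliferyl alpha-D-galactopyranoside in 50 mM citric acid, 0.005% Tween-20, pH 4.5, 20 min at room temperature; compounds 0.7 nM–77 uM. Stopped at pH 10, fluorescence 365/440 nm; AC50 from Hill fits.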

SMILES	activity change, negative = inhibition
NC(N)=Nc1nc(CSCC/C(N)=N/S(N)(=O)=O)cs1	-0.889%
NCCCNCCSP(=O)(O)O	1.99%
CC(C)Cc1ccc(C(C)C(=O)O)cc1 (centres undefined)	-4.89%
COc1ccc(C2CNC(=O)C2)cc1OC1CCCC1 (centres undefined)	-0.663%
Clc1cccc(Cl)c1NC1=NCCN1	0.541%
CN=C(NC#N)NCCSCc1nc[nH]c1C	-0.373%
O=C1NCC2(CCN(CCc3ccccc3)CC2)O1	-1.9%
O=c1[nH]c(=O)n([C@H]2C[C@H](O)[C@@H](CO)O2)cc1Br	-0.759%
Cc1nc2c([nH]1)c(=O)n(C)c(=O)n2Cc1ccco1	-0.558%
NCCCCCC(=O)O	-2.51%
C1COC(NC(C2CC2)C2CC2)=N1	-1.54%
NC(=O)c1cnccn1	-1.88%
CCN(CC)C(=O)c1ccc(O)c(OC)c1	1.61%
CC(C)(C)NC[C@H](O)COc1nsnc1N1CCOCC1	2.13%
O=c1[nH]oc2c1CCNC2	-0.191%
COc1cc(NS(C)(=O)=O)ccc1Nc1c2ccccc2nc2ccccc12	7.92%
COc1ccc2cc([C@H](C)C(=O)O)ccc2c1	-4.89%
CNC[C@H](O)c1cccc(O)c1	1.92%
CC(=O)Oc1cc(C(C)C)c(OCCN(C)C)cc1C	-0.0202%
Cc1nc2ccccn2c(=O)c1CCN1CCC(C(=O)c2ccc(F)cc2)CC1	2.78%
C[N+](C)(C)CCOC(N)=O	-2.02%
CNCCCC12CCC(c3ccccc31)c1ccccc12	-5.49%
CCN1CCC[C@H]1CNC(=O)c1cc(S(N)(=O)=O)ccc1OC	3.26%
CN1CCN(CCC=C2c3ccccc3Sc3ccc(S(=O)(=O)N(C)C)cc32)CC1	1.52%
Nc1ccc(S(=O)(=O)Nc2ccnn2-c2ccccc2)cc1	-0.507%
O=c1[nH]cnc2[nH]ncc12	1.21%
N[C@@H](COP(=O)(O)O)C(=O)O	-2.16%
COc1cc(-c2ccc(=O)[nH]n2)ccc1OC(F)F	2.39%
O=C(CCCN1CCC2(CC1)C(=O)NCN2c1ccccc1)c1ccc(F)cc1	-1.35%
